CHRM1 antagonist – antagonists of human M1 muscarinic receptor. CHO-K1 hM1, Fluo-8 calcium fluorescence, ACh EC80 antagonist. 1.3% of 360,000 active. inhibition, % at 3 µM. P11229;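 active = percent inhibition above its own plate's cutoff, namely the mean of that plate's compound wells plus 3 SD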;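 also: peak over basal fluorescence ratio during 140 s after agonist addition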
Target sequence (P11229 whole entry, looked up): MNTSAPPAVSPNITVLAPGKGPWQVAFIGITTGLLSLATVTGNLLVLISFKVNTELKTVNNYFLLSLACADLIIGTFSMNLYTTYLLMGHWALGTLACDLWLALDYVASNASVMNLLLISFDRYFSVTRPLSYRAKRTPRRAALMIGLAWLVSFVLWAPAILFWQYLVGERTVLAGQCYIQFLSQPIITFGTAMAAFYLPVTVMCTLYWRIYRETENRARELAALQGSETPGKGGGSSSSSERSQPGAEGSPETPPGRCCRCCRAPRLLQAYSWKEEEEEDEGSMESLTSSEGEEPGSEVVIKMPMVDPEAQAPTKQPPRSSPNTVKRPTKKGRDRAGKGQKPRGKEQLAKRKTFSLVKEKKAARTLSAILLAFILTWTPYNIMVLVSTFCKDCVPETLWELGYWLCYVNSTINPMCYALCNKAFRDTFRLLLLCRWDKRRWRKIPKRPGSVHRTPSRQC
CHO-K1 Ca antag – counter-screen for M1 antagonists: effect in parental CHO-K1 cells | ATP-induced calcium, Fluo-8 fluorescence | inhibition, % at 3 µM | 0.6% of 360,000 active;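 active = inhibition above a per-plate cutoff, the plate's mean sample inhibition plus 3 SD, cut at about 24% in these data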
M1 ag – activates human CHRM1 receptor | CHO-K1 hM1, Fluo-8 calcium fluorescence, agonist mode; 0% DMSO, 100% acetylcholine EC100 | activation, % at 3 µM | 0.33% of 360,000 active;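 active = activation above the run's mean compound activation plus 3 SD, cut at about 16% in these data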;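 also: peak over basal fluorescence ratio within a 140 s kinetic read after compound addition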
CHO-K1 Ca ag – nonselective activator or artifact in parental CHO-K1 cells; Fluo-8 calcium fluorescence; scaled to maximal ATP response, vehicle zero; activation, % at 3 µM; 0.48% of 360,000 active; AID 602248; in the data active = activation above about 15%;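 also: untransfected CHO-K1 host cells lacking M1 receptor as counterscreen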
M1 PAM parental – M1 PAM counterscreen hit in parental CHO-K1 cells. activation, % at 3 µM. AID 602247. ATP EC20, Fluo-8 calcium fluorescence; 0% at ATP EC20, 100% at ATP max. 0.02% of 360,000 active;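 active = activation above the run cutoff, the mean activation of all test compounds plus 3 SD, cut at about 40% in these data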;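 also: peak over basal fluorescence ratio in a 140 s read after ATP addition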
CHRM1 PAM – human CHRM1 positive allosteric modulation; P11229; CHO-K1 hM1, Fluo-8 calcium fluorescence, ACh EC20; 0% = ACh EC20, 100% = maximal ACh; activation, % at 3 µM; 0.088% of 360,000 active; in the data active = activation above about 19%, passing the limit was not always enough
Hits are given with their value; – = inactive. Hits are enriched below; roughly 2.3% of the tested compounds scored in any of these assays.

SMILES | CHRM1 antagonist | CHO-K1 Ca antag | M1 ag | CHO-K1 Ca ag | M1 PAM parental | CHRM1 PAM
CCc1nnc(NC(=O)C2CCCN2C(=O)Nc2ccc(Cl)cc2)s1 (configuration not stated) | – | – | – | – | – | –
CCCCOc1cccc(C(=O)Nc2ccc(N3CCN(CC)CC3)cc2)c1 | 75.2 | – | – | – | – | –
COc1ccc(NC(=O)c2ccc(S(=O)(=O)N3CCOCC3)o2)cc1 | – | – | – | – | – | –
Cc1cc(C(=O)COc2cccnc2[N+](=O)[O-])c(C)n1Cc1cccs1 | – | – | – | – | – | –
Nc1nc(Nc2cccc(F)c2)nc(NCCO)c1[N+](=O)[O-] | – | – | – | 15 | – | –
Cc1c(C(=O)N2CCN(c3ccccc3)CC2)oc2c(Cl)cccc12 | – | – | – | – | – | –
COc1ccccc1C(CC(=O)O)NS(=O)(=O)c1ccc2c(c1)N(C(C)=O)CC(C)O2 (configuration not stated) | – | – | – | – | – | –
CCOC(=O)c1sc(=S)n(-c2ccccc2)c1SC | 51 | – | – | – | – | –
Cc1ccc(C)c(CC(=O)N2CCCC(c3cc(C(=O)Nc4ccccc4Cl)no3)C2)c1 (configuration not stated) | – | – | – | – | – | –
COc1ccc(CCNC(=O)c2ccc(CS(=O)(=O)c3ccc(C)cc3)o2)cc1OC | – | – | – | – | – | –
O=C1NCCc2onc(-c3ccc(Br)cc3)c21 | – | – | – | – | – | –
Cc1nc(NC(=O)/C=C/c2ccccc2)sc1C(=O)N1CCCCC1 | – | – | – | – | – | –
CCCCOC(=O)n1c(=O)oc2ccccc21 | – | – | – | – | – | –
NC(=O)NN=C1CCC(OCc2ccccc2)CC1CC(=O)O (configuration not stated) | – | – | – | – | – | –
CC1(C)CCN2CCC(C)(C)c3c(O)ccc1c32 | – | 26 | 23 | 34 | – | –
COC(=O)c1ccc(OC(=O)CCc2cc(OC)c(OC)c(OC)c2)cc1 | – | – | – | 16 | – | –
CC(C)C[C@H]1CNC(=S)N1CC1CCN(CCCC2CCCC2)CC1 | 75 | – | – | – | – | –
COc1ccc(CC(=O)Nc2nc(C)cs2)cc1 | – | – | – | 15.6 | – | –
O=C(Nc1ccc(F)cc1)Nc1ccc2c(c1)OCO2 | – | – | – | 21 | – | –
Cc1[nH]nc2c1/C(=N\O)CC(C)(C)C2 | – | – | – | – | – | –
CN1CCN(CC(=O)Nc2c(C(=O)c3ccccc3)oc3ccccc23)CC1 | 59.7 | – | – | – | – | –
OCC1(CCCc2ccccc2)CCN(Cc2cnc(N3CCOCC3)s2)CC1 | – | – | 19 | – | – | –
Cc1ccc(S(=O)(=O)Nc2ccc(O)c3ccccc23)c(C)c1 | – | 27 | – | – | – | –
O=C(Nc1cccc(-c2cnc3ccccc3n2)c1)c1ccccc1 | – | – | – | – | – | –
COc1cccc(C=Cc2nccc3ccccc23)c1OC | – | – | – | – | – | –
SMILES | CHRM1 antagonist | CHO-K1 Ca antag | M1 ag | CHO-K1 Ca ag | M1 PAM parental | CHRM1 PAM
O=C(Nc1ccc(Cl)cc1)N(CCCN1CCOCC1)Cc1cccs1 | – | – | – | – | – | –
Cn1cnc2c1c(=O)n(CC(O)CO)c(=O)n2C (configuration not stated) | 29 | – | – | – | – | –
CN(NC(=O)C(=O)NCc1ccco1)C(=O)Nc1ccc(Cl)cc1 | – | 27 | – | – | – | –
O=C1CC(C2CCCO2)C(=O)N1c1ccc(Cl)c(Cl)c1 (configuration not stated) | – | – | – | – | – | –
OC[C@H]1O[C@@H](c2nc3ccc(-c4nc(-c5ccc(Br)cc5)no4)cc3[nH]2)C[C@@H]1O | – | – | 16.0 | – | – | –
CCN(CC)CCC/C(=N\O)C(O)(c1ccccc1)c1ccccc1 | 95 | – | – | – | – | –
CN1C[C@@H]2C[C@@H](C3=Cc4cc(Cl)ccc4OC3)N3CCC[C@@]23C1=O | – | – | – | – | – | –
Cc1cc(/C=C\c2ccc3cc(N(C)C)ccc3[n+]2C)c(C)n1-c1ccccc1 | 90 | 35 | 26 | 20 | – | –
COc1cccc(Nc2ncnc3ccccc23)c1 | – | – | – | – | – | –
Clc1ccc(SCCCN2CCCCC2)cc1 | 33 | – | – | – | – | –
CCN(CC(=O)Nc1ccc(OC)cc1)CC(=O)Nc1cccc(S(=O)(=O)N2CCOCC2)c1 | – | – | – | – | – | –
CCN(CC(=O)NC(C)C)C(=O)[C@H](C)NC(=O)c1ccc(Br)cc1 | – | – | – | – | – | –
CCN(CC)CCC=C(c1cccs1)c1cccs1 | 96 | – | – | – | – | –
N#CCCN(C(=O)COC(=O)COc1ccccc1Cc1ccccc1)c1ccccc1 | – | – | – | – | – | –
COc1cc(NC(=O)C(C)Oc2ccccc2)c(OC)cc1NC(=O)c1ccccc1 (configuration not stated) | – | 24 | – | – | – | –
CC(C)C(=O)NC(=S)Nc1ccc(S(=O)(=O)Nc2nccs2)cc1 | – | – | – | 16 | – | –
Cc1ccc(S(=O)(=O)NCCC(=O)N2CCN(c3cccc(Cl)c3)CC2)cc1C | – | – | – | – | – | –
COC(=O)c1ccc(Oc2coc3cc(OCc4ccc([N+](=O)[O-])cc4)ccc3c2=O)cc1 | – | – | – | – | – | –
CC(C)(C)c1ccc(CC(=O)N2CCC2(C)C(=O)Nc2cnc3ccccc3c2)cc1 (configuration not stated) | 36.2 | – | – | – | – | –
CCCOc1ccc(N2C(=O)CC(N3CCN(c4ccc([N+](=O)[O-])cc4)CC3)C2=O)cc1 (configuration not stated) | – | – | – | 25 | – | –
COCCNC(=O)CSc1nc(N)c(NC(=O)c2ccccc2F)c(=O)[nH]1 | – | 24.3 | – | – | – | –
Cc1cc(OC(C)C(=O)NC2CCN(Cc3ccccc3)CC2)c2c(C)cc(=O)oc2c1 (configuration not stated) | – | – | – | – | – | –
COc1ccccc1NC(=O)C(Sc1ccccc1)c1ccccc1 (configuration not stated) | – | – | – | – | – | –
Cc1nc(SCC(=O)NC2CCS(=O)(=O)C2)c2c3c(sc2n1)CCC3 (configuration not stated) | – | – | – | – | – | –
Cc1ccccc1C(=O)N1CC(=O)Nc2ccc(F)cc2C1c1ccccc1 (configuration not stated) | – | – | – | 23.5 | – | –
Cc1ccc(-c2csc(N3CCC(C(N)=O)CC3)n2)cc1 | – | – | – | – | – | –

Screening results from PubChem.
